# From ChEMBL document CHEMBL1961873, “Compounds: GSK PKIS; Assays: Nanosyn kinase panel” (2012)
# Tests used:
# [1] = target: Tyrosine-protein kinase Fer (Homo sapiens) (UniProt P16591); conditions: at 1 µM
# [2] = target: Tyrosine-protein kinase Fes/Fps (Homo sapiens) (UniProt P07332); conditions: at 0.1 µM
# [3] = target: Tyrosine-protein kinase Fes/Fps (Homo sapiens) (UniProt P07332); conditions: at 1 µM
# [4] = target: Fibroblast growth factor receptor 1 (Homo sapiens) (UniProt P11362); conditions: at 0.1 µM
# [5] = target: Fibroblast growth factor receptor 1 (Homo sapiens) (UniProt P11362); conditions: at 1 µM
# [6] = target: Fibroblast growth factor receptor 2 (Homo sapiens) (UniProt P21802); conditions: at 0.1 µM
# [7] = target: Fibroblast growth factor receptor 2 (Homo sapiens) (UniProt P21802); conditions: at 1 µM
# [8] = target: Fibroblast growth factor receptor 3 (Homo sapiens) (UniProt P22607); conditions: at 0.1 µM
# [9] = target: Fibroblast growth factor receptor 3 (Homo sapiens) (UniProt P22607); conditions: at 1 µM
# [10] = target: Fibroblast growth factor receptor 4 (Homo sapiens) (UniProt P22455); conditions: at 0.1 µM
# [11] = target: Fibroblast growth factor receptor 4 (Homo sapiens) (UniProt P22455); conditions: at 1 µM
# [12] = target: Tyrosine-protein kinase Fgr (Homo sapiens) (UniProt P09769); conditions: at 0.1 µM
# [13] = target: Tyrosine-protein kinase Fgr (Homo sapiens) (UniProt P09769); conditions: at 1 µM
# [14] = target: Vascular endothelial growth factor receptor 1 (Homo sapiens) (UniProt P17948); conditions: at 0.1 µM
# [15] = target: Vascular endothelial growth factor receptor 1 (Homo sapiens) (UniProt P17948); conditions: at 1 µM
# [16] = target: Receptor-type tyrosine-protein kinase FLT3 (Homo sapiens) (UniProt P36888); conditions: at 0.1 µM
# [17] = target: Receptor-type tyrosine-protein kinase FLT3 (Homo sapiens) (UniProt P36888); conditions: at 1 µM
# [18] = tested on: T1, Receptor-type tyrosine-protein kinase FLT3 (Homo sapiens), P36888 [D835Y]; conditions: at 0.1 µM
# T1 sequence (whole entry): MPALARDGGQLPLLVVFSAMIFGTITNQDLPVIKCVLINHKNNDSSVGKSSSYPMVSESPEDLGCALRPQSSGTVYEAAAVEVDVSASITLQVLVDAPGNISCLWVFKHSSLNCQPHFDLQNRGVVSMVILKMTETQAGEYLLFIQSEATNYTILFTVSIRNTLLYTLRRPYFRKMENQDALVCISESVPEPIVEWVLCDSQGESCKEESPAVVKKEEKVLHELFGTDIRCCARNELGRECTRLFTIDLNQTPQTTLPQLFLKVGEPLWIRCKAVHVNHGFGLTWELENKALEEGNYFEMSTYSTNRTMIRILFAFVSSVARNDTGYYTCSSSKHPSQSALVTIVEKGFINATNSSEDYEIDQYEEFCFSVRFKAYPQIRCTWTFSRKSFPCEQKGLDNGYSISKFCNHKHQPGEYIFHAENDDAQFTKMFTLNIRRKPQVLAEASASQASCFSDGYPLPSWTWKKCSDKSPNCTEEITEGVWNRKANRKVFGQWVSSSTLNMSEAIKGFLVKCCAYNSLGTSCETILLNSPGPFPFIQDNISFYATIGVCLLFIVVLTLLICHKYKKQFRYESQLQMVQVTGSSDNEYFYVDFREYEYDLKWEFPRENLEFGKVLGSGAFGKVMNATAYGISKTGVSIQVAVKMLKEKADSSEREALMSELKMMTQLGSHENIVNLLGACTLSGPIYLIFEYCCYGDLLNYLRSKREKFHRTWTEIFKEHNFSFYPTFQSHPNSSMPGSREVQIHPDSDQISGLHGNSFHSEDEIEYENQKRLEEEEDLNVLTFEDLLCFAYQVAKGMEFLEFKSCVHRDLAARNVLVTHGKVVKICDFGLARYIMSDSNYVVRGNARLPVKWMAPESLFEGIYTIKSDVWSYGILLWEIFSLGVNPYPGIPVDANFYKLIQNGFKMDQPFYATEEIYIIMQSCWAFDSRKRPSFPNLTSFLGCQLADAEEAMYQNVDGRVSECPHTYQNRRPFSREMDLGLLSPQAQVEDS
# [19] = target: Non-receptor tyrosine-protein kinase TYK2 (Homo sapiens) (UniProt P29597); conditions: at 1 µM;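 note: values are mean percent inhibition of TYK2 kinase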
# [20] = target: T2, Tyrosine-protein kinase receptor TYRO3 (Homo sapiens) (UniProt Q06418); conditions: at 0.1 µM;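 note: reported percentages are averaged inhibition values of TYRO3 kinase activity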
# T2 sequence (whole entry): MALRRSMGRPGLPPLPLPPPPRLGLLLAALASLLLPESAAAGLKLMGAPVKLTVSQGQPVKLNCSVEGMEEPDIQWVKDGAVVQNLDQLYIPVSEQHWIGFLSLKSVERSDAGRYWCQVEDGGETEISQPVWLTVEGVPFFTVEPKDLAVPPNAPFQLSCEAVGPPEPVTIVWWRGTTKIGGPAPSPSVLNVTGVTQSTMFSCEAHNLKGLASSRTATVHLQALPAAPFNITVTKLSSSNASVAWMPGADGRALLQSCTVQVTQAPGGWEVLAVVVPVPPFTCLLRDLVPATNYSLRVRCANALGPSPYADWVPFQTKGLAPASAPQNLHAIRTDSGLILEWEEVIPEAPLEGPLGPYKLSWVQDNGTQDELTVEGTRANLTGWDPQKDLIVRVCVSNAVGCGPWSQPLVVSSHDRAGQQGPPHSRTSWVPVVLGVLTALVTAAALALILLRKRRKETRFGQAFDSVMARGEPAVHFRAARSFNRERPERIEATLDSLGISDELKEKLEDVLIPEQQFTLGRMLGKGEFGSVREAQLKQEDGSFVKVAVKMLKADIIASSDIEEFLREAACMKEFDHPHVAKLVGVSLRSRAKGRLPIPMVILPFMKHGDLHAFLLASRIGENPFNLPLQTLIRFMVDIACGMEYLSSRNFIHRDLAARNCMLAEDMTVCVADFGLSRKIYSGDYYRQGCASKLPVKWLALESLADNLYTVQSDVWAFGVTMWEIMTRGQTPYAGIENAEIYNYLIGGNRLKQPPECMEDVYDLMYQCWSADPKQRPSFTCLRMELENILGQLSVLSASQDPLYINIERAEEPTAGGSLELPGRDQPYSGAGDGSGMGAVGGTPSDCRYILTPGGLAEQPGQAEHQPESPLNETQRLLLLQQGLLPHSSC
# Tyrosine-protein kinase Fer (Homo sapiens), sequence (P16591 whole entry, looked up): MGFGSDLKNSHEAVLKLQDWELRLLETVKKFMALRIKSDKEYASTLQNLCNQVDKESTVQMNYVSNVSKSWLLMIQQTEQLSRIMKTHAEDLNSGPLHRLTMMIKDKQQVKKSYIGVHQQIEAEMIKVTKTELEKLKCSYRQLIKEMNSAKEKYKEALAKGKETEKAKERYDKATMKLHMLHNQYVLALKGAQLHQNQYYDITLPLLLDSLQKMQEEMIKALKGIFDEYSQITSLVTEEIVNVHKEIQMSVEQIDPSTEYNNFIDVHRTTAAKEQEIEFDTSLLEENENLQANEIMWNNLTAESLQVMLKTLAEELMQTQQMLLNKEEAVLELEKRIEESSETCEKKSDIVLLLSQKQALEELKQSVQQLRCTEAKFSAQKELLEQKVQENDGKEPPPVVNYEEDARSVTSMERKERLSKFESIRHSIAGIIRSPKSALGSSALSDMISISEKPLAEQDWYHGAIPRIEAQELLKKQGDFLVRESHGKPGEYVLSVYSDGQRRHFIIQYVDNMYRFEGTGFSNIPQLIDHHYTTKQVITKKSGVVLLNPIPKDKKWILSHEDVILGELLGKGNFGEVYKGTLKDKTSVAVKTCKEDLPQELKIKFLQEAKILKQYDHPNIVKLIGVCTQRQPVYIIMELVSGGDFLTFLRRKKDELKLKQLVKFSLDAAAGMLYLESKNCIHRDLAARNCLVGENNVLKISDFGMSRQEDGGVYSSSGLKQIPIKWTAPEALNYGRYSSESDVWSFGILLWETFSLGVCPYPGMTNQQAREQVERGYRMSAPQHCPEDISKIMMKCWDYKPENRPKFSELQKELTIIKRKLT
# Fibroblast growth factor receptor 4 (Homo sapiens), sequence (P22455 22-802 limits assumed): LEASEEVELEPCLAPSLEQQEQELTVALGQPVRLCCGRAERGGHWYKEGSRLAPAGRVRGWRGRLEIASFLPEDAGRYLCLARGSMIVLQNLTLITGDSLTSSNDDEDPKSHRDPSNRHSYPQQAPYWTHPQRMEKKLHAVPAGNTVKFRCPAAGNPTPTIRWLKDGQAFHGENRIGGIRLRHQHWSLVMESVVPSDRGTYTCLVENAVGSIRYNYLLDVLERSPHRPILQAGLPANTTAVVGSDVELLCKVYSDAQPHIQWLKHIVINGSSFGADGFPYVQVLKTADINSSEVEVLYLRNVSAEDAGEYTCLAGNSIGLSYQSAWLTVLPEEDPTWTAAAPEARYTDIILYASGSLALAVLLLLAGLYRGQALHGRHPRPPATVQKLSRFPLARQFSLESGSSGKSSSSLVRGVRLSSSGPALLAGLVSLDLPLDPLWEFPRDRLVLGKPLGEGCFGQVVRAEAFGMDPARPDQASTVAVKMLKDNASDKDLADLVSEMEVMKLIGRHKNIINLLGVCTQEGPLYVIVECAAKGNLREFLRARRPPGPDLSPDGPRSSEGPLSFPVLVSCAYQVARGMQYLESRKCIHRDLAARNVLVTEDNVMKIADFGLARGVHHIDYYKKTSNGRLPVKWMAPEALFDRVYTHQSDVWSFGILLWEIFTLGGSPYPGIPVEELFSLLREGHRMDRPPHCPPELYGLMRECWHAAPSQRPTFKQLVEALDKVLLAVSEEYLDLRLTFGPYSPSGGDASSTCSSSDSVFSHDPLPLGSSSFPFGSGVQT
# Fibroblast growth factor receptor 3 (Homo sapiens), sequence (P22607 23-806 limits assumed): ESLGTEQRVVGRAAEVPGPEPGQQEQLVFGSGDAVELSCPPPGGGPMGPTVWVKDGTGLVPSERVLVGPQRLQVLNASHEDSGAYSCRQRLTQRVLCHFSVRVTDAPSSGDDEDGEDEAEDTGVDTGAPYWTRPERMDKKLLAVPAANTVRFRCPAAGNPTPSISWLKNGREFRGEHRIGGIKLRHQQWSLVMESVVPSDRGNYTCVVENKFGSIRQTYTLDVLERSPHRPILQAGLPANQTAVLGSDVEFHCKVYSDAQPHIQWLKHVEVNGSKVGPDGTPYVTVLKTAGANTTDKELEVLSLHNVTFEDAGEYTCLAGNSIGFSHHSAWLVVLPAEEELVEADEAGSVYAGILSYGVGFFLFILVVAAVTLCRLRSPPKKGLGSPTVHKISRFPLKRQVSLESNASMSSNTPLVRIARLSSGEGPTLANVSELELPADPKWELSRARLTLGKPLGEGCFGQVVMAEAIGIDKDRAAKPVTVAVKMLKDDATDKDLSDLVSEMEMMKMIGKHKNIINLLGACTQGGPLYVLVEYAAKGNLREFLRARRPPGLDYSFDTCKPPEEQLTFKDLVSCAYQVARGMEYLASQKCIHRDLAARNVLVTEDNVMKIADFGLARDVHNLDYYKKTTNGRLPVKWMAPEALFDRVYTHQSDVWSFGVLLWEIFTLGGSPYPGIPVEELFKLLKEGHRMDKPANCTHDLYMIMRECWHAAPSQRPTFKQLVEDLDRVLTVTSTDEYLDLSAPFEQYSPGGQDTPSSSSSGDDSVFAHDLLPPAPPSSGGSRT
# Vascular endothelial growth factor receptor 1 (Homo sapiens), sequence (P17948 whole entry): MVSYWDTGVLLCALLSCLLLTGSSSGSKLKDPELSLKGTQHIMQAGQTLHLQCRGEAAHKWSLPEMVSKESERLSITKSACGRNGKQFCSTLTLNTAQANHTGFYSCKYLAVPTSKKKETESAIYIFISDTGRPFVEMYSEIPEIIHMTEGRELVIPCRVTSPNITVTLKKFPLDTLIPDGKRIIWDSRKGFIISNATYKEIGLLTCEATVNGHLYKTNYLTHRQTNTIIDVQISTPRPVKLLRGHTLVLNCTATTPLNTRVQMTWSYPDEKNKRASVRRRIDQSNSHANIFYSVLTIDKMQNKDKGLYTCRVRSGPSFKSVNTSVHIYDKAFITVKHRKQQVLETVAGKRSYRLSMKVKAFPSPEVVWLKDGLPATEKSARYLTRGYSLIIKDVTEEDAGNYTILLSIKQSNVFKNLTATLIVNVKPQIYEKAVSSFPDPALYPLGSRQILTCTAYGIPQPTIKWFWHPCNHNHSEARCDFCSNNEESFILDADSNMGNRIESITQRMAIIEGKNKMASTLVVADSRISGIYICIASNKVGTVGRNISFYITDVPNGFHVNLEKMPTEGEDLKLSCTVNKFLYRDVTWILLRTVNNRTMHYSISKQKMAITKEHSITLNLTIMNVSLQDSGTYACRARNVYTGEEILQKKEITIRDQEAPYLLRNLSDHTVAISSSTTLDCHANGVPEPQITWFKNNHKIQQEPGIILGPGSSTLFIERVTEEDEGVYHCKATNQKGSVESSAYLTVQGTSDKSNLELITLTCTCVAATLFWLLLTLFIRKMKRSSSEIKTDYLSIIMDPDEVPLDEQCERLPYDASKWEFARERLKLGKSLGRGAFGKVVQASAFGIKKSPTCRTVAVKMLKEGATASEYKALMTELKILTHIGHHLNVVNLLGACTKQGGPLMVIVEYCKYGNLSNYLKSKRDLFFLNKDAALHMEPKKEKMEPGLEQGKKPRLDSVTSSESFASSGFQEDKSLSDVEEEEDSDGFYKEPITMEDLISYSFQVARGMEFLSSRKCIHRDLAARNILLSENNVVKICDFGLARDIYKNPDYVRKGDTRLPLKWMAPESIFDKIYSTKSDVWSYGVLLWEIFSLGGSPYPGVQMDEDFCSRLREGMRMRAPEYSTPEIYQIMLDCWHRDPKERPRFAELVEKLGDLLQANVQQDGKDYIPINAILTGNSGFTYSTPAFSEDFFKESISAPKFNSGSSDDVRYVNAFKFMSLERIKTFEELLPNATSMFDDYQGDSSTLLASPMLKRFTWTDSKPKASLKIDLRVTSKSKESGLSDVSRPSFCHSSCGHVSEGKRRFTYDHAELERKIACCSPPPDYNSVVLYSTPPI
# Fibroblast growth factor receptor 2 (Homo sapiens), sequence (P21802 22-821 limits assumed): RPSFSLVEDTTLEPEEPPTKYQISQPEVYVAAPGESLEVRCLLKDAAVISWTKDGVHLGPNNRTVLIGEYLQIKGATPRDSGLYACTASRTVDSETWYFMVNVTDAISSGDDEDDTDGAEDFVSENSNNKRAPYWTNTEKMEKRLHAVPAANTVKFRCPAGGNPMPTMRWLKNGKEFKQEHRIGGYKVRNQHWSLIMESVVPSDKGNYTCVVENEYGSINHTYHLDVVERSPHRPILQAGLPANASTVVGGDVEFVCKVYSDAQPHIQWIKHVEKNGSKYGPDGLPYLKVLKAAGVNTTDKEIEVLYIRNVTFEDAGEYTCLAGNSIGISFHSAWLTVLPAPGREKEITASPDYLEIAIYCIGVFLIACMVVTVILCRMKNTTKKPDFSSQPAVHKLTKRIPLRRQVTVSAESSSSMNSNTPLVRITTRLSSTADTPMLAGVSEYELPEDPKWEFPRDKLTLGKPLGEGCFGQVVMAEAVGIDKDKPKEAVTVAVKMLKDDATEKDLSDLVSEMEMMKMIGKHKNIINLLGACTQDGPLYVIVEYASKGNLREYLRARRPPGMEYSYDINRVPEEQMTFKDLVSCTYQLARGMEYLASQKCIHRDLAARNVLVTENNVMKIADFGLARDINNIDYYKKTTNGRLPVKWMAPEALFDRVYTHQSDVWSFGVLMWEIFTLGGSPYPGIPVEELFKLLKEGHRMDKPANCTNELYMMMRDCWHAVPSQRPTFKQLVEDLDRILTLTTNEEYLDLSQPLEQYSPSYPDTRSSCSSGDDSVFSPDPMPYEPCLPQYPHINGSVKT
# Tyrosine-protein kinase Fgr (Homo sapiens), sequence (P09769 2-529 limits assumed): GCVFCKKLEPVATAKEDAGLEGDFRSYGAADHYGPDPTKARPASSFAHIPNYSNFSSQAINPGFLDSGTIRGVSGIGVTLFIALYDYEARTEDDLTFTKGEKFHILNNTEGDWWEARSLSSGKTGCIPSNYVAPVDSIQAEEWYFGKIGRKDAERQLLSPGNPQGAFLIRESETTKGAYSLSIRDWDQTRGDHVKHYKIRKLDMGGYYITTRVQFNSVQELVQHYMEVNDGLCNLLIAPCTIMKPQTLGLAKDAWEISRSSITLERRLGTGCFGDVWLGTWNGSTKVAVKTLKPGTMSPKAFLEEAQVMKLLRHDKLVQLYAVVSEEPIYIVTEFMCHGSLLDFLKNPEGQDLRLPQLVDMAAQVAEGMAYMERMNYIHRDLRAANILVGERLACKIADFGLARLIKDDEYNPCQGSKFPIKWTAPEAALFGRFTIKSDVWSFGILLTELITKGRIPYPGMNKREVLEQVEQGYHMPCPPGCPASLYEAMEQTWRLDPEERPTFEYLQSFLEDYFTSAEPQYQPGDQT
SMILES,inhibition [1],inhibition [2],inhibition [3],inhibition [4],inhibition [5],inhibition [6],inhibition [7],inhibition [8],inhibition [9],inhibition [10],inhibition [11],inhibition [12],inhibition [13],inhibition [14],inhibition [15],inhibition [16],inhibition [17],inhibition [18],inhibition [19],inhibition [20]
COc1ccc(CNC(=O)c2ccc(-c3cc(-c4nnc(C)o4)ccc3C)cc2)cc1,4.77%,1.89%,2.09%,3.05%,2.33%,3.51%,5.88%,2.91%,5.29%,3.34%,3.73%,8.93%,6.92%,-0.52%,-0.47%,0.57%,-0.2%,-2.79%,1.88%,1.4%
Fc1ccc(-c2nn3ccccc3c2-c2ccncc2)cc1,0.75%,0.57%,0.96%,3.29%,0.56%,-0.01%,6.38%,5.68%,2.66%,0.84%,2.03%,-0.1%,6.02%,1.98%,2.63%,-0.06%,2.86%,-0.98%,-0.08%,0.22%
CC(C)COC(=O)c1ccc2c(c1)/C(=C/Nc1ccc(S(N)(=O)=O)cc1)C(=O)N2,11.1%,-0.89%,-0.27%,0.13%,4.86%,-0.6%,17.3%,0.1%,10.8%,4.93%,2.26%,4.59%,32%,4.68%,39.4%,,56%,58.7%,4.42%,0.69%
COc1cc(N2CCN(C(C)C)CC2)ccc1Nc1nc(Nc2ccc(F)cc2C(N)=O)c2cc[nH]c2n1,82.8%,39.9%,81.7%,6.98%,2.33%,7.72%,3.84%,7.85%,3.24%,4.7%,7.42%,0.9%,5.03%,-0.84%,0.61%,2.47%,8.56%,2.42%,-2.61%,0.64%
CNC(=O)c1cncc(/C=C/c2ccccc2Cl)c1,3.78%,0.21%,0.02%,-1%,-1.84%,-1.98%,4.23%,0.84%,1.98%,1.47%,1.93%,5.13%,9.91%,0.53%,2.73%,1.25%,-0.38%,3.03%,2.16%,0.43%
NC(=O)c1sc(-n2cnc3ccc(C(F)(F)F)cc32)cc1OCc1ccccc1Br,2.2%,1.79%,2.43%,4.99%,5.11%,4.53%,4.28%,5.08%,3.54%,4.08%,2.14%,3.5%,1.54%,1.4%,4.1%,1.91%,1.02%,-2.48%,-3.62%,3.13%
CNC(=O)c1cc(-c2ccc(F)cc2)cc(-c2ccc(S(=O)(=O)N3CCCC3)cc2)c1N,2.21%,2.25%,1.64%,3.72%,5.1%,9.77%,5.71%,4.56%,3.99%,2.78%,0.22%,0.33%,2.93%,2.17%,-0.47%,3.03%,1.85%,-1.38%,-1.28%,1.59%
CCCN1CCC(c2ccc(Nc3nc(Nc4cc(F)ccc4C(N)=O)c4cc[nH]c4n3)c(OC)c2)CC1,82.4%,62.5%,80.5%,2.31%,2.41%,3.25%,6.48%,3.99%,1.74%,-5.38%,12.4%,6.28%,7.49%,0.21%,0.37%,4.46%,20.3%,6.01%,-2.78%,3.47%
Cc1ccc2c(-c3ccnc(Nc4ccccc4)n3)c(-c3ccc(F)cc3)nn2n1,8.06%,2.61%,5.64%,9.59%,10.9%,7.81%,13%,6.27%,8.54%,1.19%,1.8%,40.7%,78.4%,2.49%,22.1%,2.15%,4.21%,3.24%,-1.64%,3.56%
CCn1c(-c2nonc2N)nc2c(C#CC(C)(C)O)ncc(OC3CCNCC3)c21,3.91%,2.9%,5.88%,1.54%,-4.66%,9.23%,11.4%,7.92%,2.73%,6.43%,-1.22%,1.43%,4.57%,5.67%,16.4%,3.32%,3.82%,1.56%,-1.36%,2.05%
CCn1c(-c2nonc2N)nc2cnc(Oc3cccc(NC(=O)c4ccc(N(C)C)cc4)c3)cc21,2.5%,0.77%,1.31%,3.11%,0.12%,-0.14%,3.9%,2.5%,3.54%,1.51%,-0.05%,0.55%,,2.13%,4.41%,0.6%,1.09%,-1.65%,-0.04%,0.1%
CS(=O)(=O)CCNCc1ccc(-c2ccc3ncnc(Nc4ccc(OCc5ccccc5)c(C(F)(F)F)c4)c3c2)o1,1.94%,3.29%,3.27%,1.07%,5.49%,3.74%,6.37%,4.77%,5.71%,2.52%,2.14%,1.98%,4.93%,1.28%,0.39%,3.55%,2.04%,-8.47%,-3.76%,5.89%
CN1CCC(n2cnc(-c3ccc(F)cc3)c2-c2ccnc(N)n2)CC1,8.24%,2.63%,2.33%,-0.33%,-2.26%,1.68%,4.49%,3.51%,4.31%,1.4%,4.3%,4.22%,8.36%,-0.81%,2.41%,-0.36%,1.76%,-8.15%,-0.01%,1.97%
CC(=O)Nc1cccc(C#Cc2cncnc2Nc2ccc(OCc3cccc(F)c3)c(Cl)c2)c1,1.14%,3.02%,3.58%,5.54%,8.04%,2.27%,5.67%,4.66%,5.53%,0.9%,1.74%,2.84%,9.6%,2.19%,3.25%,2.59%,2.38%,-3.37%,0.26%,3.62%
